The text below walks through data of the supplement of paper PMC8975748.

Experiment [1] relates to Saccharomyces cerevisiae BY4741 SeMeCo community. The experiment is described as follows: mean cell size (pixel area) (pixels); higher = larger cells. Conditions: 10 µM; 24 h; SM minimal medium. The gist of the method: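 A Saccharomyces cerevisiae BY4741 community carrying four plasmids, each with a fluorescent marker and each complementing one auxotrophy, was exposed for 24 h to drug at a final 10 µM in SM medium in acoustically predosed 384-well plates. The overnight preculture (OD600 = 1.0) was diluted to OD600 = 0.3 before 70 µl was added per well. Cells were then fixed with paraformaldehyde, imaged by automated confocal microscopy and analysed in Harmony to derive mean cell pixel area per well, averaged over 3 replicates. Same SeMeCo high-content imaging drug screen: Selleck FDA-approved drugs at 10 µM, 24 h in SM medium, 384-well plates, 3 replicates.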

Experiment [2] has the same test system. Briefly: z-score of prototroph abundance vs DMSO median; higher = larger share of this subpopulation than in DMSO controls. Conditions: 10 µM; 24 h; SM minimal medium; subpopulation (auxotrophy): Prototroph. The gist of the method:
(§1)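 A Saccharomyces cerevisiae BY4741 community carried four plasmids, each restoring one auxotrophy and encoding a distinct fluorescent protein. It was pre-grown overnight to OD600 1.0, diluted to 0.3, and 70 µl was added to 384-well plates acoustically predosed with library drugs (10 µM final), then grown 24 h in minimal SM medium. Cells were paraformaldehyde-fixed and imaged by automated confocal microscopy, with single-auxotroph fluorescent strains setting thresholds and autofluorescence correction. Each subpopulation's abundance was scored as a z-score against the vehicle-well median.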

Experiment [3] has the same test system. Briefly: z-score of subpopulation abundance vs DMSO median, subpopulation auxotrophic for M; higher = larger share of this subpopulation than in DMSO controls. Conditions: 10 µM; 24 h; SM minimal medium; subpopulation (auxotrophy): M. The gist of the method: as §1
The test system is the same in experiment [4]. The experiment is described as follows: z-score of subpopulation abundance vs DMSO median, subpopulation auxotrophic for L; higher = larger share of this subpopulation than in DMSO controls. Particulars: 10 µM; 24 h; SM minimal medium; subpopulation (auxotrophy): L. The gist of the method:
as §1

The test system is the same in experiment [5]. The experiment is described as follows: z-score of subpopulation abundance vs DMSO median, subpopulation auxotrophic for U; higher = larger share of this subpopulation than in DMSO controls. Particulars: 10 µM; 24 h; SM minimal medium; subpopulation (auxotrophy): U. The gist of the method:
as §1

Experiment [6] shares this test system. Briefly: z-score of subpopulation abundance vs DMSO median, subpopulation auxotrophic for H; higher = larger share of this subpopulation than in DMSO controls. Conditions: 10 µM; 24 h; SM minimal medium; subpopulation (auxotrophy): H. The gist of the method:
as §1

Experiment [7] has the same test system. Briefly: z-score of subpopulation abundance vs DMSO median, subpopulation auxotrophic for LU; higher = larger share of this subpopulation than in DMSO controls. Particulars: 10 µM; 24 h; SM minimal medium; subpopulation (auxotrophy): LU. The gist of the method: as §1
Experiment [8] shares this test system. The experiment is described as follows: z-score of subpopulation abundance vs DMSO median, subpopulation auxotrophic for LM; higher = larger share of this subpopulation than in DMSO controls. Conditions: 10 µM; 24 h; SM minimal medium; subpopulation (auxotrophy): LM. The gist of the method:
as §1

For experiment [9] the test system is unchanged. Briefly: z-score of subpopulation abundance vs DMSO median, subpopulation auxotrophic for HU; higher = larger share of this subpopulation than in DMSO controls. Conditions: 10 µM; 24 h; SM minimal medium; subpopulation (auxotrophy): HU. The gist of the method:
as §1

Experiment [10] has the same test system. The experiment is described as follows: z-score of subpopulation abundance vs DMSO median, subpopulation auxotrophic for UM; higher = larger share of this subpopulation than in DMSO controls. Conditions: 10 µM; 24 h; SM minimal medium; subpopulation (auxotrophy): UM. The gist of the method:
as §1

For experiment [11] the test system is unchanged. The experiment is described as follows: z-score of subpopulation abundance vs DMSO median, subpopulation auxotrophic for HL; higher = larger share of this subpopulation than in DMSO controls. Particulars: 10 µM; 24 h; SM minimal medium; subpopulation (auxotrophy): HL. The gist of the method: as §1
The test system is the same in experiment [12]. Briefly: z-score of subpopulation abundance vs DMSO median, subpopulation auxotrophic for HLU; higher = larger share of this subpopulation than in DMSO controls. Conditions: 10 µM; 24 h; SM minimal medium; subpopulation (auxotrophy): HLU. The gist of the method: as §1
The test system is the same in experiment [13]. The experiment is described as follows: z-score of subpopulation abundance vs DMSO median, subpopulation auxotrophic for HLM; higher = larger share of this subpopulation than in DMSO controls. Particulars: 10 µM; 24 h; SM minimal medium; subpopulation (auxotrophy): HLM. The gist of the method:
as §1

Experiment [14] has the same test system. Briefly: z-score of subpopulation abundance vs DMSO median, subpopulation auxotrophic for HUM; higher = larger share of this subpopulation than in DMSO controls. Conditions: 10 µM; 24 h; SM minimal medium; subpopulation (auxotrophy): HUM. The gist of the method:
as §1

Experiment [15] has the same test system. Briefly: z-score of subpopulation abundance vs DMSO median, subpopulation auxotrophic for LUM; higher = larger share of this subpopulation than in DMSO controls. Particulars: 10 µM; 24 h; SM minimal medium; subpopulation (auxotrophy): LUM. The gist of the method: as §1
Experiment [16] shares this test system. Briefly: z-score of subpopulation abundance vs DMSO median, subpopulation auxotrophic for HLUM; higher = larger share of this subpopulation than in DMSO controls. Conditions: 10 µM; 24 h; SM minimal medium; subpopulation (auxotrophy): HLUM. The gist of the method: as §1
The test system is the same in experiment [17]. The experiment is described as follows: z-score of subpopulation abundance vs DMSO median, subpopulation auxotrophic for HM; higher = larger share of this subpopulation than in DMSO controls. Particulars: 10 µM; 24 h; SM minimal medium; subpopulation (auxotrophy): HM. The gist of the method:
as §1

The structures appear in SMILES notation. Counter-ions that a name gives are not always drawn. ± gives the standard deviation of the averaged measurements.

`CCCCC(=O)O[C@H]1CC[C@H]2[C@@H]3CCc4cc(O)ccc4[C@H]3CC[C@]12C` [Estradiol valerate] registered a mean cell size in experiment [1] of 12.4 ± 0.22. The “z-score of prototroph abundance” value in experiment [2] worked out at 0.39. Moreover, the “z-score of subpopulation abundance” value in experiment [3] is 0.23; in [4] it was -0.51; in experiment [5] it was 0.05; in [6] it was -0.49; in experiment [7], -0.16; in [8] it was -0.71. Moreover, the “z-score of subpopulation abundance” value in experiment [9] is -0.05; in experiment [10], 0; in experiment [11], -0.58; in [12], 0.43; in experiment [13], -0.87; in experiment [14], 0.19. Moreover, the “z-score of subpopulation abundance” value is -0.45 in experiment [15] and -0.75 in experiment [16].

Regarding `CCc1c(C)[nH]c2c1C(=O)C(CN1CCOCC1)CC2` (stereo unspecified) [Molindone hydrochloride], the mean cell size in experiment [1] was 12.2 ± 0.13. Further, the “z-score of prototroph abundance” value in experiment [2] turned out to be 0.46. The “z-score of subpopulation abundance” value in experiment [3] was -0.61; in experiment [4], 0.73; in experiment [5], -0.6; in experiment [6], -0.43; in experiment [7], -0.32; in experiment [8] it was -0.16. For the same molecule, the “z-score of subpopulation abundance” value in experiment [17] was -0.54; in [9] it was -0.73; in experiment [11], 0.22; in experiment [12], 0.45; in [13], -0.03; in [14], -0.76.

`N#Cc1ccc(Oc2ccc3c(c2)COB3O)cc1` [Crisaborole (AN2728)] came in with a mean cell size in experiment [1] of 12.3 ± 0.19. Moreover, the “z-score of prototroph abundance” value in experiment [2] was -3.53. Besides, the “z-score of subpopulation abundance” value in experiment [3] is -1.21; in experiment [4], 2.57; in [5] it was 0.49; in [6], 7.63; in experiment [7], 4.21; in [8], 2.61. The “z-score of subpopulation abundance” value was 0.93 in experiment [17]; -0.21 in [10]; 5.69 in experiment [11]; 6.18 in [12]; 3.78 in [13]; 1.2 in experiment [14]. Also, in experiment [15], the “z-score of subpopulation abundance” value was found to be 3.54.

Take `CC(C)[C@H](N)C(=O)OCCOCn1cnc2c(=O)nc(N)[nH]c21` [Valaciclovir HCl]: the mean cell size in experiment [1] amounted to 12.3 ± 0.16. The “z-score of prototroph abundance” value in [2] was determined as 0.5. Moreover, the “z-score of subpopulation abundance” value is -0.55 in experiment [3]; -0.06 in [4]; 0.12 in [5]; -0.62 in experiment [6]; -0.13 in experiment [7]; -0.74 in experiment [8]. Moreover, the “z-score of subpopulation abundance” value in experiment [17] is -0.81; in [9] it was 0.53; in experiment [10] it was 0.08; in experiment [12] it was -0.75; in experiment [13], -0.27; in experiment [14] it was 0.37.

Molecule `Cc1nnc(SCC2=C(C(=O)O)N3C(=O)[C@@H](NC(=O)Cn4cnnn4)[C@H]3SC2)s1` [Cefazolin Sodium] yielded a mean cell size in experiment [1] of 12.24 ± 0.096. Also, in experiment [2], the “z-score of prototroph abundance” value is -1.09. Further, the “z-score of subpopulation abundance” value was found to be 0.3 in experiment [3]; 0 in experiment [4]; 0.46 in experiment [5]; 1.95 in [6]; 1.43 in [7]; 0.26 in experiment [8]. For the same molecule, the “z-score of subpopulation abundance” value turned out to be 2.2 in experiment [9]; 0.25 in [10]; 1.09 in experiment [11]; 0.52 in experiment [12]; 0.22 in [13]; 0.08 in experiment [14]. Further, the “z-score of subpopulation abundance” value was 0.5 in experiment [15] and -0.81 in experiment [16].

The molecule `CCCC(=O)OCOC(=O)C1=C(C)NC(C)=C(C(=O)OC)C1c1cccc(Cl)c1Cl` (stereo unspecified) [Clevidipine Butyrate] displayed a mean cell size in [1] of 12.4 ± 0.13. The “z-score of prototroph abundance” value in [2] came out at 1.07. For the same molecule, the “z-score of subpopulation abundance” value in [3] was 4.72; in experiment [4] it was 2.14; in experiment [5], -3.89; in experiment [6] it was 1.96; in [7], -5.98; in experiment [8], 3.42. Besides, the “z-score of subpopulation abundance” value was 2.78 in [17]; -5.87 in experiment [10]; 2.31 in experiment [11]; -3.55 in experiment [12]; 3.24 in [13]; -4.83 in experiment [14]. Also, the “z-score of subpopulation abundance” value in experiment [15] was -4.1.

On to `COc1ccnc(C[S+]([O-])c2nc3cc(OC(F)F)ccc3[nH]2)c1OC` (stereo unspecified) [Pantoprazole sodium], for which the mean cell size in experiment [1] worked out at 12.5 ± 0.28. Also, the “z-score of prototroph abundance” value in experiment [2] is -0.43. Further, the “z-score of subpopulation abundance” value is 0.43 in [3]; -0.4 in experiment [4]; -0.3 in experiment [5]; 0.86 in [6]; -0.65 in experiment [7]; 0 in experiment [8]. Further, the “z-score of subpopulation abundance” value in experiment [17] is 0.29; in [9] it was 0.06; in experiment [10], 0.55; in experiment [11], -0.43; in [12], -0.16; in experiment [13], -0.85. Further, the results for the “z-score of subpopulation abundance” value in experiment [14] and in [15] were 0.3 and 0, respectively.

Consider `CC(Cc1ccc(O)c(O)c1)C(C)Cc1ccc(O)c(O)c1` (stereo unspecified) [Nordihydroguaiaretic acid (NDGA)], for which the mean cell size in [1] turned out to be 12.5 ± 0.17. For the same molecule, the “z-score of prototroph abundance” value in experiment [2] was 0.67. The “z-score of subpopulation abundance” value in experiment [3] is -0.1; in [4] it was 0.06; in [5], -0.02; in [6], -1.01; in experiment [7] it was -0.29; in experiment [8] it was 0.02. The “z-score of subpopulation abundance” value in experiment [17] is -0.39; in [9], -0.76; in [10], -0.5; in experiment [11], -0.39; in experiment [12], 0.33; in experiment [13], -0.39. Also, the “z-score of subpopulation abundance” value in experiment [14] is -0.77.
